Test results: PubChem BioAssay (Tox21)
Several values for one entry are separate records, joined by “and”; a condition that tells them apart may be missing. Identical values can stand only once. Records with an inconclusive call do not appear. A structure can be active in one record and inactive in another. Activity calls are given as the source filed them. Unless noted, calls follow the shape of the full dose curve.

Legend:
[1] = Nuclear factor erythroid 2-related factor 2/antioxidant responsive element (Nrf2/ARE) small molecule agonists: qHTS cell viability counter screen in human keratinocytes (AID 1919968; active = well fitted curve in the direction sought with a large enough effect in the repeat runs; an effect the other way counts as inactive or inconclusive; also: nearly all actives have a fitted effect of over 55% in size; also: potency is read from the fitted curve at half-maximal effect)
Outline: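 Viability counter-screen: KeratinoSens reporter cells, DMSO-delivered compounds, 23 h at 37 C, CellTiter-Fluor fluorescence.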

[2] = Nuclear factor erythroid 2-related factor 2/antioxidant responsive element (Nrf2/ARE) small molecule agonists: luciferase reporter gene qHTS assay in human keratinocytes (AID 1919969); also: nearly all actives have a fitted effect of over 35% in size
[3] = molecular target: Gonadotropin-releasing hormone receptor (Homo sapiens) (UniProt P30968); assay: Human gonadotropin-releasing hormone receptor (GnRHR) small molecule agonists, calcium flux assay in GnRHR-HEK293 cells (AID 1920063); also: nearly all actives have a fitted effect of over 35% in size
Gonadotropin-releasing hormone receptor (Homo sapiens), sequence (P30968 whole entry, looked up): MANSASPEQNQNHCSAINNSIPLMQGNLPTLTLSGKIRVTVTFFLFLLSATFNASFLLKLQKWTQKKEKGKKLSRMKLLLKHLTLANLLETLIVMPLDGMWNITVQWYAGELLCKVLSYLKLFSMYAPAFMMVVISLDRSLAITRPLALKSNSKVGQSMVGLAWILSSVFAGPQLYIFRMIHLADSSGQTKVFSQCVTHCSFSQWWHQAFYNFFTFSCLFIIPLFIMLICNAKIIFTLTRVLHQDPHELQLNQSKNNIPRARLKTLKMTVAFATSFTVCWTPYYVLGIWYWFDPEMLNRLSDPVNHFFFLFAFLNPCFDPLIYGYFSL
Outline: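 Tox21-format agonist screen using human GnRHR-expressing HEK293 cells and a fluorescent calcium dye; kinetic 3-min fluorescence reading after compound addition, 15-point concentration series run in triplicate.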

[4] = molecular target: KiSS-1 receptor (Homo sapiens) (UniProt Q969F8); assay: Human kisspeptin (KISS1R) small molecule agonists, calcium flux assay in KISS1R-HEK293 cells (AID 1920064; active = well fitted curve in the direction sought with a large enough effect in the repeat runs; an effect the other way counts as inactive or inconclusive)
KiSS-1 receptor (Homo sapiens), sequence (Q969F8 whole entry, looked up): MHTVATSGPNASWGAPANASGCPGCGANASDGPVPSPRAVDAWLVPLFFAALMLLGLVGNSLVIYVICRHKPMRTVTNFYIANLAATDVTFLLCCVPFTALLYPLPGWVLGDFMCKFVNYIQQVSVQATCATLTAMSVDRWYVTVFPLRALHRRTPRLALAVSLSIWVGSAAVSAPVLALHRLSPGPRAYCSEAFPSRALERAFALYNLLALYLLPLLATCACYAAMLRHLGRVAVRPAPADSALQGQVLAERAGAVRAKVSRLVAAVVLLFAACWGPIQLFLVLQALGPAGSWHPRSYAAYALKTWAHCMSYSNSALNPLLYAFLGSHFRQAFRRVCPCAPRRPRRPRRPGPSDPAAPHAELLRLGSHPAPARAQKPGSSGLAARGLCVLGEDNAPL
Outline: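 Intracellular calcium mobilization in KISS1R-HEK293 cells was recorded by fluorescence (Ex/Em 480/540) for 3 min following compound addition to cells pre-loaded 1 h with calcium dye.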

[5] = G protein-coupled receptor (GPCR) small molecule agonists, calcium flux assay: HEK293 wild type cell line counter screen (AID 1920065); also: potency is read from the fitted curve at half-maximal effect
Outline: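 In this agonist-mode screen, ATP is the positive control and DMSO the vehicle. Cells grow 18 h before a 1 h dye incubation at 37 C; signal is taken at Ex/Em 480/540 over 3 min.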

[6] = p53 small molecule agonists, cell-based qHTS assay with rat liver microsomes (AID 1963578)
Outline: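 Cells carrying a p53 response element–beta-lactamase reporter were plated and rested 5 h, then dosed with compound in DMSO plus rat liver microsomes and NADPH, each at 0.5 mg/mL final. After 16 h at 37 C, LiveBLAzer substrate was added for 2 h.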

[7] = p53 small molecule agonists, cell-based qHTS assay with human liver microsomes: qHTS cell viability counter screen (AID 1963579); also: nearly all actives have a fitted effect of over 45% in size
Outline: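 Cytotoxicity counter screen: p53RE-bla, 4,000 cells/well; 5 h settle, 37 C/5% CO2; cpd + HLM 0.5 mg/mL + NADPH 0.5 mg/mL (final); 16 h, 37 C; CellTiter-Glo, 30 min RT, luminescence.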

[8] = p53 small molecule agonists, cell-based qHTS assay: qHTS cell viability counter screen (AID 1963581); also: nearly all actives have a fitted effect of over 45% in size
Outline: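 Compounds are pinned onto HCT-116 p53RE-bla cells and left 16 h at 37 C. Following the reporter FRET read, ATP is quantified by CellTiter-Glo luminescence after 30 min at room temperature.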

[9] = p53 small molecule agonists, cell-based qHTS assay (AID 1963582; active = well fitted activation curve with a large enough effect in the signal ratio in the repeat runs, not every such curve was filed as active; the % refers to the signal ratio)
Outline: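 Agonist activity was scored from beta-lactamase FRET fluorescence in p53RE-bla cells treated 16 h at 37 C with compounds in DMSO, substrate incubation being 2 h at room temperature.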

[10] = cAMP Responsive Elements (CRE) small molecule agonists, cell-based qHTS assay (AID 1963590)
Outline: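 FRET-based beta-lactamase readout (LiveBLAzer B/G, 2 h RT) quantified CRE activation in HEK 293T CRE-bla cells after 3 h treatment with DMSO-dissolved compounds.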

[11] = cAMP Responsive Elements (CRE) small molecule antagonists, cell-based qHTS assay (AID 1963591; active = well fitted inhibition curve with a large enough effect in the signal ratio in the repeat runs, not every such curve was filed as active; the % refers to the signal ratio; also: potency is read from the fitted curve at half-maximal effect)
Outline: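 qHTS in CRE-bla HEK 293T cells: compound in DMSO, then 0.25 uM NKH477 (final), 3 h at 37 °C/5% CO2; beta-lactamase FRET read-out after 2 h substrate incubation.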

[12] = molecular target: Beta-2 adrenergic receptor (Homo sapiens) (UniProt P07550); assay: Adrenergic beta2 receptor (ADRB2) small molecule antagonists, cell-based qHTS assay (AID 1963592); also: series mostly up to about 92 µM; nearly all actives have a fitted effect of over 50% in size
Beta-2 adrenergic receptor (Homo sapiens), sequence (P07550 whole entry, looked up): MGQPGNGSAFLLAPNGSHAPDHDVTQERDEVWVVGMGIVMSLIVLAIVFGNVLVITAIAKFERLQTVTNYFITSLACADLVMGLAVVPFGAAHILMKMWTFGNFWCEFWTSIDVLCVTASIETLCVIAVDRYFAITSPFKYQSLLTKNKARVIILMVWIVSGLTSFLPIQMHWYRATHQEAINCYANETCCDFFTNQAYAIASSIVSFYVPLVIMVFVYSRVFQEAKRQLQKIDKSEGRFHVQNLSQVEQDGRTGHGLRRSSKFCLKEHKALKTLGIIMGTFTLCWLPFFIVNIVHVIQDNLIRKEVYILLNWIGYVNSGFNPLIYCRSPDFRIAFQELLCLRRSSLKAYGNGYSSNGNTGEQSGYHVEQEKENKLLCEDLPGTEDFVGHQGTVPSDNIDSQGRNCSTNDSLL
Outline: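 Cells (CHO, stable ADRB2 overexpression) incubated 18-20hr at 37C; compounds added from DMSO; agonist mix (1nM isoproterenol, 100uM IBMX, 25uM Ro-20-1724) added; 0.5hr RT; d2-cAMP and anti-cAMP-cryptate added; 1hr RT; 665/615 nm read.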

[13] = molecular target: Beta-2 adrenergic receptor (Homo sapiens) (UniProt P07550); assay: Adrenergic beta2 receptor (ADRB2) small molecule agonists, cell-based qHTS assay (AID 1963593);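 also: CHO cells stably overexpressing human ADRB2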
Outline: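 CHO cells stably over-expressing ADRB2 were plated overnight at 37C, then dosed with compounds plus a stimulation mix containing 100uM IBMX and 25uM Ro-20-1724 for 0.5hr at room temperature. cAMP was measured by HTRF competition, 1hr.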

[14] = molecular target: D(2) dopamine receptor (Homo sapiens) (UniProt P14416); assay: Dopamine D2 receptor (DRD2) small molecule agonists, cell-based qHTS assay (AID 1963594); also: nearly all actives have a fitted effect of over 35% in size
D(2) dopamine receptor (Homo sapiens), sequence (P14416 whole entry, looked up): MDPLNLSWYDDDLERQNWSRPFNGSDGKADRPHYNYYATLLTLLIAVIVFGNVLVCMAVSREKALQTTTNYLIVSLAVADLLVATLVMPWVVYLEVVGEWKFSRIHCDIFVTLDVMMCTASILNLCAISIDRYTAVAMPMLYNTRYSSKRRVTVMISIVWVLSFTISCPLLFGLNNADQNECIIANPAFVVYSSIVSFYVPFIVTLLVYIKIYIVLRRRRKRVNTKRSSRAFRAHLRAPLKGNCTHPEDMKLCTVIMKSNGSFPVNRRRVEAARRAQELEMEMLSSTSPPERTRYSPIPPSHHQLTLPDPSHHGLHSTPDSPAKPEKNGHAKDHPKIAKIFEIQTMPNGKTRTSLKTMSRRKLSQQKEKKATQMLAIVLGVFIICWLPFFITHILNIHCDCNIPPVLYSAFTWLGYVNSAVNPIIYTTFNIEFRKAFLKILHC
Outline: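 HEK293 cells stably expressing human DRD2, pre-treated with PDE inhibitor Ro20-1724 (0.1 mM final) and compound 10 min at room temperature, then stimulated with NKH477 (200nM […]) for 30 min. cAMP read by HTRF (665/620 nm).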

[15] = molecular target: D(2) dopamine receptor (Homo sapiens) (UniProt P14416); assay: Dopamine D2 receptor (DRD2) small molecule antagonists, cell-based qHTS assay (AID 1963595; active = well fitted inhibition curve with a large enough effect in the signal ratio in the repeat runs, with a control signal flat; the % refers to the signal ratio)
Outline: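 Readout: HTRF cAMP, cAMP-d2 competing with cellular cAMP for anti-cAMP cryptate, read after 1 h. Cells: DRD2-HEK293. Conditions: 0.1 mM Ro20-1724, 12 nM quinpirole, 200 nM NKH477, 30 min RT.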

[16] = p53 small molecule agonists, cell-based qHTS assay with rat liver microsomes: qHTS cell viability counter screen (AID 1963580); also: nearly all actives have a fitted effect of over 45% in size
Outline: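 Viability is assessed in parallel with the p53 reporter read: HCT-116 p53RE-bla cells receive compounds plus rat microsomes and NADPH (0.5 mg/mL final apiece), incubate 16 h at 37 C, and then CellTiter-Glo luminescence is recorded.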

[17] = molecular target: 5-hydroxytryptamine receptor 2A (Homo sapiens) (UniProt P28223); assay: 5-hydroxytryptamine receptor 2A (HTR2A) small molecule antagonists, cell-based qHTS assay (AID 1963586); also: nearly all actives have a fitted effect of over 45% in size
5-hydroxytryptamine receptor 2A (Homo sapiens), sequence (P28223 whole entry, looked up): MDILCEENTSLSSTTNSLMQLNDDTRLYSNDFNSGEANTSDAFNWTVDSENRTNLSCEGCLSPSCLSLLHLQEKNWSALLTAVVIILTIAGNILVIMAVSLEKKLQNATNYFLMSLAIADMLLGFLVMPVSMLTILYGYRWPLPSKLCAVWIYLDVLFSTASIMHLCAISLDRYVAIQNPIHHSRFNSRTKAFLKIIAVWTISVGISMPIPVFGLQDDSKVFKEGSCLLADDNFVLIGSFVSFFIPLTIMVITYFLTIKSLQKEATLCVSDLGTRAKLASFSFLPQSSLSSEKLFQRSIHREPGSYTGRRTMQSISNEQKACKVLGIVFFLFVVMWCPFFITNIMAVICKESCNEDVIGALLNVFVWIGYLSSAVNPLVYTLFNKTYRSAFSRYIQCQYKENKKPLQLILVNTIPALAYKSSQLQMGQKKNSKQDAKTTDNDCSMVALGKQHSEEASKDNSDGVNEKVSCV
Outline: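 Antagonist-mode intracellular calcium assay: DOI (4 nM) added after 5 min compound pre-incubation at room temperature to dye-loaded HTR2A-CHO cells. Fluorescence followed for 3 min, sampled every second.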

[18] = molecular target: 5-hydroxytryptamine receptor 2A (Homo sapiens) (UniProt P28223); assay: 5-hydroxytryptamine receptor 2A (HTR2A) small molecule agonists, cell-based qHTS assay (AID 1963587); also: nearly all actives have a fitted effect of over 30% in size
Outline: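 CHO cells stably expressing human HTR2A, plated 18 h, loaded with calcium dye 1 h at 37 C. Agonist mode: compounds added and intracellular calcium fluorescence recorded kinetically for 2 min at 1 sec intervals.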

[19] = molecular target: Muscarinic acetylcholine receptor M1 (Homo sapiens) (UniProt P11229); assay: Cholinergic receptor muscarinic 1 (CHRM1) small molecule antagonists, cell-based qHTS assay (AID 1963588); also: nearly all actives have a fitted effect of over 40% in size
Muscarinic acetylcholine receptor M1 (Homo sapiens), sequence (P11229 whole entry, looked up): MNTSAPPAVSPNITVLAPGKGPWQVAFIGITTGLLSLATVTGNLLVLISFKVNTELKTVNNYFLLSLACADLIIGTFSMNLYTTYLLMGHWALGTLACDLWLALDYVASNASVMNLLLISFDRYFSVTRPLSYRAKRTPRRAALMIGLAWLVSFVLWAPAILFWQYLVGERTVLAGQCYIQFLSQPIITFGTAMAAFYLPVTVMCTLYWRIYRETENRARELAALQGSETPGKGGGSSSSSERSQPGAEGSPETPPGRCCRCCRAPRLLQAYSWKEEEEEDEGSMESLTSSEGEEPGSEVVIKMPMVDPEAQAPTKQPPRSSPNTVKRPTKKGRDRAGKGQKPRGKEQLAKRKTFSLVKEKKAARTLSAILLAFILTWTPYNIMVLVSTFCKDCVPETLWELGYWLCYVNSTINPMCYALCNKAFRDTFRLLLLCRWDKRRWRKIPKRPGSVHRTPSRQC
Outline: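 CHRM1-CHO calcium-flux assay, antagonist mode. Cells were seeded 18 h, dye-loaded 1 h at 37 C and given compound for 5 min at RT, then acetylcholine was added at 50nM. FDSS fluorescence was read 3 min; 15 concentrations, three runs.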

[20] = molecular target: Muscarinic acetylcholine receptor M1 (Homo sapiens) (UniProt P11229); assay: Cholinergic receptor muscarinic 1 (CHRM1) small molecule agonists, cell-based qHTS assay (AID 1963589); also: nearly all actives have a fitted effect of over 35% in size
Outline: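 Stable CHRM1-CHO cells (human receptor) were incubated 18 h, dye-loaded for 1 h at 37 C and exposed to test compounds for agonist activity, with calcium-dependent fluorescence followed kinetically.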

Measured: Potency

OC[C@@H](O)[C@H](O)[C@H](O)[C@@H](O)CO
not listed: [16] | [17] | [18] | [19] | [20]
inactive: all other assays above

CCCCC(CC)C(=O)O (configuration not stated)
not listed: [6] | [9] | [10]
inactive: all other assays above

O=C1NC(=O)c2ccccc21
not listed: [6] | [9]
inactive: all other assays above

OC[C@@H](O)[C@@H](O[C@@H]1O[C@H](CO)[C@H](O)[C@H](O)[C@H]1O)[C@H](O)[C@@H](O)CO
not listed: [7] | [8] | [13]
inactive: all other assays above

CNC(=O)Oc1ccc2c(c1)[C@]1(C)CCN(C)[C@@H]1N2C
not listed: [6] | [16] | [17] | [18] | [19] | [20]
inactive: all other assays above

CCCCCCCCCC(=O)O
not listed: [5] | [8] | [10] | [13]
inactive: all other assays above

O=c1[nH]cnc2c1ncn2[C@H]1CC[C@@H](CO)O1
not listed: [6] | [9] | [10] | [17] | [18] | [19] | [20]
inactive: all other assays above

O=C(O)CCCCC(=O)O
not listed: [5] | [14] | [15] | [16]
inactive: all other assays above

CC(C)=CCC/C(C)=C\CO
not listed: [5] | [17] | [18] | [19] | [20]
inactive: all other assays above

NS(=O)(=O)c1cc(C(=O)O)c(NCc2ccco2)cc1Cl
inactive: [1] | [2] | [3] | [4] | [5] | [10] | [11] | [12] | [13] | [14] | [15]

CCN(CC)C(=S)SSC(=S)N(CC)CC
active: [1] 96.9 nM and 99.2 nM and 29.8 µM | [11] 1190 nM
inactive and 25.1 µM (active): [5]
inactive: [2] | [3] | [4] | [10] | [12] | [13] | [14] | [15]

CC(=O)Oc1ccccc1C(=O)O
not listed: [5] | [9] | [12] | [17] | [18] | [19] | [20]
inactive: all other assays above

NC(=O)N1c2ccccc2C=Cc2ccccc21
not listed: [6] | [8] | [9] | [13] | [17] | [18] | [19] | [20]
inactive: all other assays above

CC(=O)O[C@]1(C(C)=O)CC[C@H]2[C@@H]3C=C(Cl)C4=CC(=O)[C@@H]5C[C@@H]5[C@]4(C)[C@H]3CC[C@@]21C
inactive: [1] | [2] | [3] | [4] | [5] | [7] | [16] | [8] | [12] | [13] | [15]

COc1ccc2[nH]cc(CCNC(C)=O)c2c1
not listed: [5] | [8] | [14] | [17] | [18] | [19] | [20]
inactive: all other assays above
